# Active and inactive are the calls of the source.
# Legend:
# [1] = binders of probe aFSTL3 on microarray, primary screen, stem cell growth factor project, biochemical, small-molecule microarray, fluorescence 635/667 (AID 1064); conditions: higher = more signal;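 also: measures binding of the biotinylated anti-FSTL3 antibody to printed compounds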
# [2] = binders from COS7 lysate, DM2A8 probe, primary screen, torsin A project, cell lysate, small-molecule microarray, fluorescence 635/667 (AID 1065); conditions: higher = more signal, COS7 lysate expressing mutant human TOR1A
# [3] = binders of probe aFGF2 on microarray, primary screen, stem cell growth factor project, biochemical, small-molecule microarray, fluorescence 635/667 (AID 1067); conditions: higher = more signal;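 also: measures binding of biotinylated aFGF2 protein to printed compounds on slides; z-score merges feature fluorescence and signal-to-noise across triplicate slides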
# [4] = binders of probe aFGF10 on microarray, primary screen, stem cell growth factor project, biochemical, small-molecule microarray, fluorescence 635/667 (AID 1071); conditions: higher = more signal;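 also: score merges 667 nm spot intensity and signal to noise from triplicate slides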
# [5] = target: Neurogenic locus notch homolog protein 2 (Homo sapiens) (UniProt Q04721); assay: Notch2 binders on small-molecule microarrays, primary screen, biochemical, small-molecule microarray, 635 nm fluorescence, stem cell growth factors (AID 1073); conditions: Notch2 binding, higher = more signal
# [6] = target: Pro-neuregulin-1, membrane-bound isoform (Homo sapiens) (UniProt Q02297); assay: NRG1 binders on small-molecule microarrays, primary screen, psychiatric disease protein project, biochemical, small-molecule microarray, fluorescence 635/667 (AID 1075); conditions: NRG1 binding, 635 nm fluorescence, higher = more signal;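 also: score combines 667 nm spot fluorescence with signal to noise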
# [7] = system: Neuregulin-1 EGF-like domain; assay: binders of neuregulin-1 EGF-like domain, primary screen, biochemical, small-molecule microarray, 635 nm fluorescence (AID 1081); conditions: small-molecule microarray binding, higher = more signal;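 also: binding of the protein to compounds printed on small-molecule microarray slides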
# [8] = FRG1 promoter luciferase signal modulators, primary screen, FRG1 inhibition for FSHD, cell-based, C2C12 myotubes, firefly/Renilla luciferase, luminescence (AID 1084); conditions: higher = more signal, called active from +8 up or from −8 down
# [9] = binders of probe aFST on microarray, primary screen, stem cell growth factor project, biochemical, small-molecule microarray, fluorescence 635/667 (AID 1086); conditions: higher = more signal;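 also: score merges 667 nm fluorescence with signal-to-noise of each printed compound spot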
# [10] = binders of probe aHhip on microarray, primary screen, stem cell growth factor project, biochemical, small-molecule microarray, fluorescence 635/667 (AID 1087); conditions: higher = more signal;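 also: score merges spot fluorescence at 667nm with spot signal to noise ratio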
# [11] = system: PRMT1 (protein arginine N-methyltransferase 1); assay: PRMT1 binders on small-molecule microarrays, primary screen, biochemical, small-molecule microarray, 635 nm fluorescence (AID 1088); conditions: small-molecule microarray binding, higher = more signal;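 also: binding of Prmt1 protein to compounds spotted on small-molecule microarray slides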
# [12] = yeast growth modulation, basal conditions, primary screen, YJM789 clinical isolate, OD600, 24 h (AID 1089);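 also: growth of clinical yeast isolate S. cerevisiae YJM 789 seeded 1000 cells per well; test concentration not given here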; conditions: S. cerevisiae YJM789 growth, higher = more signal, called active from +8 up or from −8 down
# [13] = fission yeast growth modulation, primary screen, strain 972, OD600, 24 h, no modulator (AID 1090);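 also: basal condition with compound alone and no growth modifier present; test concentration not given here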; conditions: S. pombe 972 growth, higher = more signal, called active from +8 up or from −8 down
# [14] = S. cerevisiae growth modulation with rapamycin, primary screen, strain BY4716, OD600, 96 h (AID 1091); conditions: higher = more signal, called active from +8 up or from −8 down; also: test concentration not given here
# [15] = target: Torsin-1A-interacting protein 2 (Homo sapiens) (UniProt Q8NFQ8); assay: LULL1 binders on small-molecule microarray, primary screen, cell lysate, human LULL1 lysate, 635/667 nm fluorescence (AID 1092); conditions: hLULL1 lysate binding, 635 nm fluorescence, higher = more signal;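 also: probe is lysate of COS7 cells overexpressing human LULL1; score merges per-feature 667 nm fluorescence with signal-to-noise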
# [16] = E. coli growth modulation, two-sided OD650, primary screen, E. coli filamentation project, strain DRC41, 24 h (AID 1093); conditions: OD650, 24 h, higher = more signal, called active from +8 up or from −8 down;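 also: MC1000 strain lacking acrAB efflux and sulA so SOS filamentation is blocked; test concentration not given here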
# [17] = small-molecule microarray binders of probe aLefty2, primary screen, biochemical, biotinylated probe, 635/667 nm fluorescence (AID 1094); conditions: higher = more signal;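 also: score merges spot fluorescence near 667 nm with spot signal-to-noise ratio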
# [18] = system: Noggin (protein binding on small-molecule microarray); assay: Noggin binders on small-molecule microarray, primary screen, biochemical, 635/667 nm fluorescence (AID 1095); conditions: 635 nm fluorescence, higher = more signal;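 also: score merges 667 nm feature fluorescence with signal to noise over triplicate slides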
# [19] = target: Neurogenic locus notch homolog protein 3 (Homo sapiens) (UniProt Q9UM47); assay: NOTCH3 binders on small-molecule microarray, primary screen, biochemical, 635/667 nm fluorescence (AID 1096); conditions: NOTCH3 binding, 635 nm fluorescence, higher = more signal
# [20] = small-molecule microarray binders of probe aEGFR, primary screen, biochemical, biotinylated probe, 635/667 nm fluorescence (AID 1097); conditions: higher = more signal;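 also: probe is a biotinylated anti-EGFR antibody binding compounds printed on slides; score combines fluorescence near 667 nm and signal to noise of each spot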
# Neurogenic locus notch homolog protein 3 (Homo sapiens), sequence (Q9UM47 whole entry, looked up): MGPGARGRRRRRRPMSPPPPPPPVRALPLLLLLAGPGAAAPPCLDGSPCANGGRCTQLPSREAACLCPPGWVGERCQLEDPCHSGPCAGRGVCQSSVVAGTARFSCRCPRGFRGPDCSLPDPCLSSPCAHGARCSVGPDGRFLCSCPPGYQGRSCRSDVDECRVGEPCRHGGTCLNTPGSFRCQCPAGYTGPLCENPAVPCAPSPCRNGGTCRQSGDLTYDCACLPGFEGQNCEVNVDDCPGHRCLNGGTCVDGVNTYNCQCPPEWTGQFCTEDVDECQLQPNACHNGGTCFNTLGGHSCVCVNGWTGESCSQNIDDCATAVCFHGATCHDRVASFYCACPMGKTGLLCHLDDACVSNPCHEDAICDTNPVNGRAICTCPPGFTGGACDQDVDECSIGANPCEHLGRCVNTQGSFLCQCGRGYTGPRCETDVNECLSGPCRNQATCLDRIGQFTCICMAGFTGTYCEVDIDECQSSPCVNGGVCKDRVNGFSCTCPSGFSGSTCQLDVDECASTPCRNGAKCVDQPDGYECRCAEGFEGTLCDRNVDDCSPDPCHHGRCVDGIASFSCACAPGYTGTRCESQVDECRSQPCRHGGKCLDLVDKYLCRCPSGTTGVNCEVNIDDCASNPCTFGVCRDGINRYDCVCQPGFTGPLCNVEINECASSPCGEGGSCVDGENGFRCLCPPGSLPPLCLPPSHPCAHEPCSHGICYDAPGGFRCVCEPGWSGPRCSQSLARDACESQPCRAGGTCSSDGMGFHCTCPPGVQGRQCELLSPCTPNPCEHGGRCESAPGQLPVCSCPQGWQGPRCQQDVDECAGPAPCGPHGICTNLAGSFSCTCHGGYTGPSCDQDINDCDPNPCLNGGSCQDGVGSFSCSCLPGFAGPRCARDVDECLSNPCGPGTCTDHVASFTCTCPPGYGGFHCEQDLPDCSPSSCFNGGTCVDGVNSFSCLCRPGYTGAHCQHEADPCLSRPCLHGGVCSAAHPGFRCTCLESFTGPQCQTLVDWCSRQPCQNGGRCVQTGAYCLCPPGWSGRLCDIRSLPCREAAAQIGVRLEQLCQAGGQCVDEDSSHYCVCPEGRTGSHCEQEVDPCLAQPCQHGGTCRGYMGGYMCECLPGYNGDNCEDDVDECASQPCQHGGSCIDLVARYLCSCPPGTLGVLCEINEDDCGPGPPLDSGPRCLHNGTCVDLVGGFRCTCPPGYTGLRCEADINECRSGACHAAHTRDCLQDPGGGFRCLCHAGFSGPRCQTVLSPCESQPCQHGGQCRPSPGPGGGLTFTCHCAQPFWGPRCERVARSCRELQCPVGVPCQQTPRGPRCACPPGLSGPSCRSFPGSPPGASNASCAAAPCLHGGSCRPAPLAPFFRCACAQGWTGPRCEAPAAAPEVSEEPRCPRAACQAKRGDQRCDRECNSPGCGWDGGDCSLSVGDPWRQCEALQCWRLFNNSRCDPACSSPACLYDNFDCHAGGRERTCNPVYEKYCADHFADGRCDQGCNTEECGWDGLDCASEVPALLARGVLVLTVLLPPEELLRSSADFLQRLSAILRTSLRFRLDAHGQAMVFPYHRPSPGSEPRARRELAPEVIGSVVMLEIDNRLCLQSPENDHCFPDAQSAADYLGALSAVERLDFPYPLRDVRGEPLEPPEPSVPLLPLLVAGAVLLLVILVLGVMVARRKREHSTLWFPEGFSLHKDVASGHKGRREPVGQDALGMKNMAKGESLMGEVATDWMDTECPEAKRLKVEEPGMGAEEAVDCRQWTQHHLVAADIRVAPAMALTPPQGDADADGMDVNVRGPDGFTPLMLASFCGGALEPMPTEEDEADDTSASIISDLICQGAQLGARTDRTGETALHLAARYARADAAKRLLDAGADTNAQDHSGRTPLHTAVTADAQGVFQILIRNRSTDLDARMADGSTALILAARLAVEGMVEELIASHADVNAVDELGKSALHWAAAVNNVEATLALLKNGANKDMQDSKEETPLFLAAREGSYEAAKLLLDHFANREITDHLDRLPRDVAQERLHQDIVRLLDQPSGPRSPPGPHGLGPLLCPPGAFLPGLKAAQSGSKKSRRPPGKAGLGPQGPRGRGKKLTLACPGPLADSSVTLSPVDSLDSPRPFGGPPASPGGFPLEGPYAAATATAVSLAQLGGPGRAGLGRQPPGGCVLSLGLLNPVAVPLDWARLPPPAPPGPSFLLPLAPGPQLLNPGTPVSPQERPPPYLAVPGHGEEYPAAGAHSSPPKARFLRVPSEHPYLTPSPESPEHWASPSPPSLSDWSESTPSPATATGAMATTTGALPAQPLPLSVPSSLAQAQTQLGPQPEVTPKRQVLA
# Pro-neuregulin-1, membrane-bound isoform (Homo sapiens), sequence (Q02297 whole entry, looked up, the tested form may be a part, canonical isoform): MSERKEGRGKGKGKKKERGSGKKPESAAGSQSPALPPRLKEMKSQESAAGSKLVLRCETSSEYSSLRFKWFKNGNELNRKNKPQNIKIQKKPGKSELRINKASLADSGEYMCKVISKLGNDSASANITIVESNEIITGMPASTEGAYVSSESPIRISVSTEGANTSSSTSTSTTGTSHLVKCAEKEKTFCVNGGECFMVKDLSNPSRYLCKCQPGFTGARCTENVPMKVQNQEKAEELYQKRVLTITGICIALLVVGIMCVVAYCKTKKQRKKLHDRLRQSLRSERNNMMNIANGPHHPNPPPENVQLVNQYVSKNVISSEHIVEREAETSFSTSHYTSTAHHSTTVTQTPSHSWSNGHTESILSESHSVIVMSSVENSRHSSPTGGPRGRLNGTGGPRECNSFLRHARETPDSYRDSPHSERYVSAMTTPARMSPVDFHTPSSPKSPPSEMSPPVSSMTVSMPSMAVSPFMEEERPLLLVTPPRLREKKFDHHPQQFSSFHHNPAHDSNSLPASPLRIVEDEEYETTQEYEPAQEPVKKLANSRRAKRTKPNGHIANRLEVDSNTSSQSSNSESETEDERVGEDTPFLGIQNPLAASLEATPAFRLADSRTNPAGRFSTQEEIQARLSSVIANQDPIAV
# Torsin-1A-interacting protein 2 (Homo sapiens), sequence (Q8NFQ8 whole entry, looked up): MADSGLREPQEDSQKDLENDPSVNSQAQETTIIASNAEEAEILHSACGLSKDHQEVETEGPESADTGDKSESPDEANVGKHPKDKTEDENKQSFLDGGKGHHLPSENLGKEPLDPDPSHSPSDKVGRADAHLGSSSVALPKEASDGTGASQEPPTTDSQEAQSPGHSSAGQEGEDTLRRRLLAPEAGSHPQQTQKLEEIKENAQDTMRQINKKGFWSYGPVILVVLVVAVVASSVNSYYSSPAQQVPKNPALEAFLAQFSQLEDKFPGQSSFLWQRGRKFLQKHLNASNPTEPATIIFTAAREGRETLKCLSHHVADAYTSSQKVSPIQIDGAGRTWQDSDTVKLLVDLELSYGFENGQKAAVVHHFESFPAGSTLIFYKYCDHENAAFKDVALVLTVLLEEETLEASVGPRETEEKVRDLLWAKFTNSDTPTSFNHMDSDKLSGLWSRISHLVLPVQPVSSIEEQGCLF
Structure (SMILES),composite z-score [1],composite z-score [2],composite z-score [3],composite z-score [4],composite z-score [5],composite z-score [6],composite z-score [7],z-score [8],composite z-score [9],composite z-score [10],composite z-score [11],z-score [12],z-score [13],z-score [14],composite z-score [15],z-score [16],composite z-score [17],composite z-score [18],composite z-score [19],composite z-score [20]
COC(=O)C(CC#Cc1ccc2c(c1)[C@]1(C(=O)N2)[C@H](c2ccc(OCCO)cc2)N2[C@H](c3ccccc3)[C@H](c3ccccc3)OC(=O)[C@H]2[C@@H]1C(N)=O)C(=O)OC,0.0757,0.268,0.187,0.489,0.0619,1.26,1.17,2.1 (inactive),-0.0778,0.0826,1.06,1.76 (inactive),1.23 (inactive),6.23 (inactive),2.03,-0.0446 (inactive),-0.134,0.122,0.0497,-0.19
CCOC(=O)C=C1C[C@@H](c2cccc([N+](=O)[O-])c2)O[C@@H](c2cccc([N+](=O)[O-])c2)O1,0.654,0.178,0.429,0.432,1.59,0.962,0.896,-2.17 (inactive),1.72,-0.226,1.5,1.07 (inactive),1.8 (inactive),1.79 (inactive),2.29,-0.239 (inactive),0.91,0.327,1.12,0.246
CC(=O)NCCCC[C@@H]1NC(=O)[C@H]2C[C@@H](C(=O)NCCCCCN)[C@@H](c3ccc(O)cc3)N2C1=O,0.392,0.861,0.007,0.198,1,0.0529,1.2,-0.248 (inactive),0.418,0.141,1.07,0.447 (inactive),-0.121 (inactive),1.01 (inactive),2.05,-0.475 (inactive),0.0158,1.35,0.284,0.0209
COc1ccc([Si](C)(C)[C@@H]2[C@@H](CC(=O)N3CCC[C@H]3CO)O[C@]3(C(=O)N(Cc4cccc(N5C(=O)c6cccc7cccc5c67)c4)c4ccccc43)[C@H]2C)cc1,-0.401,0.342,-0.0666,0.219,-0.321,1.22,1.06,-1.01 (inactive),0.019,-0.0618,1.34,-0.702 (inactive),-0.487 (inactive),-0.158 (inactive),1.48,1.55 (inactive),-0.0757,0.641,0.368,-0.115
COC(=O)Cn1c(C(=O)N(C)C)cc2c1C[C@H]1CN(C(=O)c3ccccc3)[C@@](Cc3ccccc3)(C(=O)OC)[C@@H]21,-0.215,-0.365,-0.0493,0.0707,1.47,1.5,0.641,1.5 (inactive),0.0747,0.12,-0.858,-0.561 (inactive),-0.103 (inactive),-0.207 (inactive),1.36,-0.537 (inactive),0.0022,0.449,0.0571,0.25
COc1cc2c(cc1OC)CN(C(=O)[C@@H]1[C@H]3C(=O)O[C@H](c4ccccc4)[C@H](c4ccccc4)N3[C@H](c3ccc(O)cc3)[C@@]13C(=O)Nc1ccc(C#CC4=CCCCC4)cc13)CC2,0.105,0.576,-0.0899,0.864,1.48,0.347,1.13,0.561 (inactive),0.588,0.0479,1.55,1.63 (inactive),-0.921 (inactive),1.88 (inactive),2.44,2.11 (inactive),-0.0753,0.82,1.08,0.0324
[N-]=[N+]=Nc1ccccc1C[C@@]1(C(=O)NCc2ccccc2)N=C(c2ccc(OCCCO)cc2)O[C@@H]1c1ccccc1,0.584,0.405,0.0421,1.05,1.46,0.794,0.747,-2.86 (inactive),0.838,-0.0296,1.54,-1.27 (inactive),0.326 (inactive),5.57 (inactive),3.02,0.594 (inactive),0.271,0.922,1.03,0.1
Cc1ccc(S[C@]2(C(=O)NCc3ccccc3)CC(=O)N(Cc3ccccc3C(F)(F)F)[C@@H]2c2ccc(CO)cc2I)cc1,0.412,-0.135,-0.106,-0.655,-0.717,1.56,0.472,-0.701 (inactive),-0.319,-0.251,1.3,-1.53 (inactive),-4.08 (inactive),0.899 (inactive),1.93,0.322 (inactive),-0.0593,-0.86,-0.582,-0.282
Cc1ccc(N2C(=O)c3ccccc3[C@@H](C(=O)NCCN3CCOCC3)[C@@H]2c2ccc(CO)cc2)nc1,1.02,-1.48,-0.116,-0.319,-1.34,0.209,-0.297,0.169 (inactive),-0.58,-0.249,0.722,0.333 (inactive),-0.33 (inactive),-1.59 (inactive),0.58,0.346 (inactive),-0.0798,0.0453,0.248,-0.197

# From PubChem BioAssay
